Measured values published in PubChem BioAssay AID492953 (The Scripps Research Institute Molecular Screening Center, 2010).
Screen size: about 340,000 compounds; about 4,200 (1.2%) were called active.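 Rule for the calls: active = inhibition above the mean of all tested compounds plus 3 SD (cut at about 24% in these data); inactive = the rest.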 What follows is part of a selection rich in actives, with near analogues and random picks from the rest.

molecular target: Platelet-activating factor acetylhydrolase IB subunit alpha2 (Homo sapiens) (UniProt P68402); assay: inhibition of PAF acetylhydrolase 1b subunit 2 – biochemical, fluorescence polarization, human, primary screen (AID 492953); conditions: recombinant PAFAH1B2, FP-rhodamine activity probe, at 3.39 µM, active compounds read high;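 note: 0% = enzyme with DMSO and 100% = wells lacking PAFAH1B2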
Sequence (P68402 whole entry, looked up): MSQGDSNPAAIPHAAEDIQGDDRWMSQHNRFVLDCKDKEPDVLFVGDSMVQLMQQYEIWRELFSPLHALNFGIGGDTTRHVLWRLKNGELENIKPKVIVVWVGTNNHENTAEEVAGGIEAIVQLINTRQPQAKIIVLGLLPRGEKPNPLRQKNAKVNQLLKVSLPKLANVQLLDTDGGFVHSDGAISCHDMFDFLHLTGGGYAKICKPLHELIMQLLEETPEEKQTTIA

| Compound | inhibition |
| --- | --- |
| CCOC(=O)c1[nH]c(C)c(C(=O)OCC(=O)N2c3ccccc3CC2C)c1C (stereo unspecified) | 3.77% (inactive) |
| COCc1[nH]nc2c1C(C1C=CCCC1)C(C#N)=C(N)O2 (stereo unspecified) | 4.96% (inactive) |
| O=C(COC(=O)Cn1[nH]c(=O)c2ccccc2c1=O)Nc1ncc(Cl)cc1Cl | 2.27% (inactive) |
| C=CCNC(=O)CCCOc1cccc(C)c1 | -2.13% (inactive) |
| COc1ccc(-c2csc3ncnc(N4CCN(S(=O)(=O)c5cccc(F)c5)CC4)c23)cc1 | 5.03% (inactive) |
| COc1ccc(/C(N)=N/OC(=O)CCCc2ccccc2)cc1 | 6.71% (inactive) |
| CC(=O)Nc1ccc(S(=O)(=O)NCCc2ccccc2)cc1 | 3.04% (inactive) |
| O=C(NCCc1c[nH]c2ccccc12)c1cc2ccccc2oc1=O | 6.1% (inactive) |
| CC(=O)Oc1ccc2c(c1)C(=O)c1ccccc1C2=O | 7.25% (inactive) |
| Cc1cc2oc(=O)cc(CN(C)Cc3ccc(OC(F)F)cc3)c2cc1Cl | -0.62% (inactive) |
| Cc1nn(-c2ncccn2)c2c1C(=O)CC(C)(C)C2Br (stereo unspecified) | 3.5% (inactive) |
| O=C1CCC/C=C/C[C@@H](CC(=O)N(CCO)Cc2ccccc2)C(=O)NC[C@H](c2ccccc2)O1 | -0.45% (inactive) |
| CC(=O)Nc1ccc(S(=O)(=O)Oc2ccc(Br)cc2C(=S)N2CCOCC2)cc1 | 0.45% (inactive) |
| COc1ccccc1N1CCN(S(=O)(=O)c2ccc(Cl)cc2)CC1 | 31.7% (active) |
| Cc1ccc(S(=O)(=O)NC(=O)Nc2nc(-c3ccc(F)c(F)c3)cs2)cc1 | 30.1% (active) |
| Cc1ccc(S(=O)(=O)N2CCN(S(=O)(=O)N3CCOCC3)CC2)cc1 | 2.69% (inactive) |
| O=C(c1ccc(Cl)c(S(=O)(=O)N2CCCCC2)c1)N1CCCCCC1 | -0.08% (inactive) |
| CCc1nnc(NC(=O)c2nc3nccc(C)n3n2)s1 | 7.37% (inactive) |
| CC(C)NC(=O)Nc1cccc2c1O[C@H](CN(C)S(=O)(=O)c1cccs1)[C@@H](C)CN([C@H](C)CO)C2=O | 6.94% (inactive) |
| Cc1cccc(NS(=O)(=O)c2ccc([N+](=O)[O-])cc2)n1 | 1.97% (inactive) |
| CN(CCc1ccccn1)S(=O)(=O)c1ccc2c3c(cccc13)C(=O)N2 | -2.83% (inactive) |
| COc1cc2c(cc1OC)C1C(=O)c3cc(OS(C)(=O)=O)c(OC)cc3C1N(C)C2=O (stereo unspecified) | 0.81% (inactive) |

| Compound | inhibition |
| --- | --- |
| COc1ccccc1-c1noc(CSc2nc(C)cc(=O)[nH]2)n1 | 1.01% (inactive) |
| COc1ccccc1C(=O)Nc1ccnn1C1CCN(Cc2cnn(C)c2)CC1 | 4.33% (inactive) |
| CCCS(=O)(=O)Nc1c(C(=O)O)[nH]c2ccccc12 | 1.36% (inactive) |
| Cc1ccc(S(=O)(=O)N(CCCN(C)C)Cc2ccc3c(c2)OCO3)cc1 | 1.52% (inactive) |
| COc1ccc(CC(=O)Nc2nc(-c3ccc(F)c(F)c3)cs2)cc1OC | 4.28% (inactive) |
| Cc1ccc(S(=O)(=O)N2CCN(C(=O)CN3C(=O)NC(C)(c4ccc(Cl)cc4)C3=O)CC2)c(C)c1 (stereo unspecified) | 5.07% (inactive) |
| CC(Oc1ccc(Cl)cc1)C(=O)OCC(=O)Nc1ncc(Cl)cc1Cl (stereo unspecified) | 30.6% (active) |
| CC(=O)NCC(=O)N(Cc1ccco1)C1(C(=O)NC2CCCC2)CCCCC1 | 1.82% (inactive) |
| CC1C(C)N(C(=O)CCl)c2ccccc2N1C(=O)CCl (stereo unspecified) | 2.69% (inactive) |
| CC(NC(=S)Nc1ccc(S(N)(=O)=O)cc1)c1ccc2c(c1)OCO2 (stereo unspecified) | 27.8% (active) |
| Cn1cccc1C(=O)NNC(=O)COc1ccc(Br)cc1 | 6.31% (inactive) |
| CS(=O)(=O)Nc1ccccc1N=C(c1ccccc1)c1ccccc1 | 5.79% (inactive) |
| COc1ccc(-c2c(C)cc3oc(=O)cc(-c4ccccc4)c3c2C)cc1C=O | -1.53% (inactive) |
| O=C(COc1ccccc1Cl)Nc1ccccc1C(=O)NC1CC1 | 0.96% (inactive) |
| O=C1N[C@@H](c2ccccc2)COC(=O)[C@H](Cc2ccc(F)cc2)C/C=C\C[C@@H]1CC(=O)N(CCO)Cc1ccccc1 | 4.49% (inactive) |
| CSC1=NC2(C)CCCCC2C12C=CC(=O)C=C2 (stereo unspecified) | 24.6% (active) |
| O=C(NC(=O)c1ccc(Cl)c(Cl)c1)OC1CCS(=O)(=O)C1 (stereo unspecified) | -3.52% (inactive) |
| Oc1[nH]c2ccc(Br)cc2c1N=Nc1nn[nH]n1 | 73.3% (active) |
| CC(=O)Nc1ccc(S(=O)(=O)NC2(C(F)(F)F)C(=O)Nc3c2c(=O)[nH]c(=O)n3Cc2ccccc2)cc1 (stereo unspecified) | 24.4% (active) |
| CCCCNC(=O)N1CCN(S(C)(=O)=O)CC1 | 3.98% (inactive) |
| Cc1ccc(COc2ccc(/C=N/NC(=O)CN3CCCCC3)cc2)cc1 | 25.1% (active) |
| COc1ccc(CNC(=O)c2cc(=O)c3c(C)cc(C)cc3o2)cc1 | -0.18% (inactive) |

| Compound | inhibition |
| --- | --- |
| COC(=O)[C@@H]1C[C@H]2CC[C@H](O)C[C@H]2N1Cc1ccc(N2CCN(C)CC2)cc1 | -3.13% (inactive) |
| O=C(CSc1nc(C2CC2)nc2ccccc12)Nc1cccc(O)c1 | -0.49% (inactive) |
| C=CCn1c(SCC(=O)NC)nnc1C12CC3CC(CC(C3)C1)C2 | 4.85% (inactive) |
| O=c1[nH]c(/C=C/c2cccc(Br)c2)nc2ccccc12 | 1.93% (inactive) |
| O=C(CCC(=O)N1CCN(S(=O)(=O)c2ccc(Cl)cc2)CC1)NCc1cccc(C(F)(F)F)c1 | 26.5% (active) |
| Cc1ccc(C2CC(c3cccc(Br)c3)n3nc(N)nc3N2)cc1 (stereo unspecified) | 0.4% (inactive) |
| O=C(O)c1[nH]c2ccccc2c1C(c1cccc(O)c1)c1c(C(=O)O)[nH]c2ccccc12 | 94.6% (active) |
| COc1cccc(CC(=O)OCC(=O)NCc2ccc3c(c2)OCO3)c1 | 8.95% (inactive) |
| Cc1ccc(S(=O)(=O)NCCNC(C)c2ccc(Br)cc2)cc1 (stereo unspecified) | 23% (inactive) |
| COc1ccc(OCC(=O)NCCS(=O)(=O)N2CCN(c3ccc(F)cc3)CC2)cc1 | -1.87% (inactive) |
| O=C(OC12CC3CC(CC(C3)C1)C2)c1ccc(NCc2cc(O)ccc2O)cc1 | 3.5% (inactive) |
| O=C(O)c1ccc(NN=CC2=C(N3CCOCC3)/C(=C/c3ccccc3)CC2)cc1 | -2.37% (inactive) |
| COc1ccc(CCNC(=O)c2ccc(NC(=O)CC3SC(N4CCCCC4)=NC3=O)cc2)cc1OC (stereo unspecified) | 1.09% (inactive) |
| CC(C=Cc1ccccc1)=NNS(=O)(=O)c1ccc([N+](=O)[O-])cc1 | 6.62% (inactive) |
| CC12c3ccccc3C(c3ccccc31)C1C(=O)N(Cc3cccnc3)C(=O)C12 (stereo unspecified) | 1.4% (inactive) |
| CCn1cc(C(=O)NC2CCCCCC2)c(=O)c2cc(S(=O)(=O)N3CCCCC3)ccc21 | 0.07% (inactive) |
| Cc1ccc(NS(=O)(=O)c2ccc3c(c2)NC(=O)CO3)cc1 | 19.2% (inactive) |
| O=C1NC2(CCCCCC2)C(=O)N1CCS(=O)(=O)Oc1ccccc1 | 7.86% (inactive) |
| COc1ccc(S(=O)(=O)N2CCOC2CNC(=O)C(=O)NCc2ccncc2)cc1C (stereo unspecified) | 1.87% (inactive) |
| COC(=O)c1c(-c2ccc(C)cc2)csc1N | 2.65% (inactive) |
| CCOC(=O)c1c(C)nc2c(c1C)c(=O)oc1ccccc12 | 4.46% (inactive) |
| O=C(CCC(=O)c1ccccc1)NCc1cccc(C(F)(F)F)c1 | 2.04% (inactive) |

| Compound | inhibition |
| --- | --- |
| O=C1CCN(C(=S)NCCc2ccccc2)CC1 | 1.71% (inactive) |
| Fc1ccc(/C=N/Nc2nc(-c3cccnc3)nc3ccccc23)cc1 | 25.3% (active) |
| C=CC[C@@H](CC(=O)N[C@H](CO)Cc1ccccc1)C(=O)N[C@H](C)COC(=O)[C@@H](CC=C)Cc1ccc(F)cc1 | 26.8% (active) |
| CC(=O)COc1ccc2c(-c3ccccc3)cc(=O)oc2c1 | -1.64% (inactive) |
| COc1ccc(S(=O)(=O)N2CCOCC2)cc1C(=O)NC1CCCCC1 | 2.51% (inactive) |
| CC1CCN(S(=O)(=O)c2ccc(S(=O)(=O)NCc3ccco3)cc2)CC1 | 29.6% (active) |
| Cc1ccccc1/C=C\c1nc(O)c([N+](=O)[O-])c(=O)[nH]1 | 9.97% (inactive) |
| O=C(Cc1c(O)c2ccccc2[nH]c1=O)NCc1ccccc1 | 2.81% (inactive) |
| CC(=O)N1CCC(C(=O)OCc2ccc(Cl)cc2)(c2ccccc2)CC1 | 7.86% (inactive) |
| O=C1/C(=C\c2ccc([N+](=O)[O-])cc2)CS(=O)(=O)C/C1=C/c1ccc([N+](=O)[O-])cc1 | -2.78% (inactive) |
| Cc1ccc(NS(=O)(=O)c2cc3c(cc2C)NC(=O)CO3)cc1 | 6.94% (inactive) |
| O=C(NCCc1ccccc1)c1c[nH]c2ccc(F)cc2c1=O | 3.36% (inactive) |
| O=S1(=O)CCOC[C@H](Cc2ccccc2)N1Cc1ccccc1Br | 4.8% (inactive) |
| CCc1ccc(NC(=O)CN2C(=O)CSC2=O)cc1 | 4.64% (inactive) |
| Cc1cc(NC(=O)CSc2nc3ccccc3n2CC(C)C)no1 | 4.62% (inactive) |
| COc1ccc(C(=O)NNc2cc(C)nc(NNC(=O)c3ccc(OC)cc3)n2)cc1 | 24.3% (active) |
| O=[N+]([O-])c1ccc(NS(=O)(=O)c2ccccc2)c(Cl)c1 | 1.95% (inactive) |
| O=C(c1ccc2c(c1)C(=O)N(Cc1ccncc1)C2=O)N1CCN(S(=O)(=O)c2ccc(OC(F)(F)F)cc2)CC1 | 5.75% (inactive) |
| Cc1ccc(NC(=O)N2CCSc3ccccc32)cc1 | 7.44% (inactive) |
| Cc1ccc(S(=O)(=O)N2CCN(C)CC2)cc1C(=O)NC1CCCCC1 | 25.7% (active) |
